Where a name gives a salt, the structure may show the parent alone.
system: Haemophilus parainfluenzae; test: growth AUC normalised to DMSO control (fraction of control); higher = less growth inhibition, active = hit call of the paper; conditions: 20 µM
Summary of the method: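 Hemin and NAD were added to the medium for Haemophilus parainfluenzae. All pathogens, after two anaerobic passages, were inoculated at a starting OD578 of 0.01 into pre-reduced mGAM plates with 20 μM compound and 1% DMSO under breathable seals, and OD578 was read hourly for 24 h in three biological replicates. AUC of each growth curve was obtained with the trapezoidal rule up to the exponential-to-stationary transition and normalised to DMSO controls from the same plate.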

Compound	growth AUC normalised to DMSO control
CC(C)(C)NCC(O)COc1cccc2c1CC(O)C(O)C2 (stereo not drawn) [Nadolol]	1 (inactive)
COc1ccc([C@@H]2Sc3ccccc3N(CCN(C)C)C(=O)[C@@H]2OC(C)=O)cc1 [Diltiazem hydrochloride]	0.988 (inactive)
CCN(CC)Cc1cc(Nc2ccnc3cc(Cl)ccc23)ccc1O [Amodiaquine dihydrochloride dihydrate]	0.992 (inactive)
CCN(CC)CCCC(C)Nc1ccnc2cc(Cl)ccc12 (stereo not drawn) [Chloroquine diphosphate]	1.01 (inactive)
CCCNC(=O)NS(=O)(=O)c1ccc(Cl)cc1 [Chlorpropamide]	0.995 (inactive)
Nc1ncnc2c1ncn2[C@@H]1O[C@H](CO)[C@@H](O)[C@@H]1O [Vidarabine]	0.96 (inactive)
CNCCCC1c2ccccc2C=Cc2ccccc21 [Protriptyline hydrochloride]	0.977 (inactive)
CCOC(=O)n1ccn(C)c1=S [Carbimazole]	0.99 (inactive)
CC[C@@H](CO)NCCN[C@@H](CC)CO [Ethambutol dihydrochloride]	0.809 (inactive)
Cc1cn([C@H]2C[C@H](N=[N+]=[N-])[C@@H](CO)O2)c(=O)[nH]c1=O [Zidovudine]	0.581 (active)
CC(=O)OCC(=O)NCCCOc1cccc(CN2CCCCC2)c1 [Roxatidine acetate hydrochloride]	0.971 (inactive)
COc1cccc(N(C)C(=S)Oc2ccc3c(c2)CCCC3)n1 [Liranaftate]	1.01 (inactive)
CN1[C@@H]2CC[C@H]1C[C@@H](OC(=O)c1c[nH]c3ccccc13)C2 [Tropisetron hydrochloride]	1 (inactive)

Reference: the supplement of paper PMC12350171
